Experimental data as given in the supplement of paper PMC8728848.
This is one part of a sample in which the strongest signals are shown more often than they occur.

Assays:
Experiment in all cases: glycan array binding signal (z-score within array); higher = stronger binding
Conditions in all cases: glycan notation: IUPAC condensed, linker removed
Gal3S(b1-4)Glc = target: Gal3S(b1-4)Glc
In short: (§1)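 The Consortium for Functional Glycomics database supplied 3228 glycan arrays, of which those lacking an available protein sequence were dropped. The binding signal, a within-array Z-score, was averaged across arrays of the same protein sequence and across linkers. Negative scores can be read as non-binding.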

[1] = target: Gal3S(b1-4)[Fuc(a1-3)]GlcNAc6S
In short: as §1

Gal3S6S(b1-4)GlcNAc6S = target: Gal3S6S(b1-4)GlcNAc6S
In short: as §1

Gal6S(b1-3)GlcNAc6S = target: Gal6S(b1-3)GlcNAc6S
In short: as §1

GalNAc(a1-3)Gal = target: GalNAc(a1-3)Gal
In short: as §1

[2] = target: Glc(a1-6)Glc(a1-6)Glc(a1-6)Glc
In short: as §1

[3] = target: GlcNAc(a1-4)Gal(b1-4)GlcNAc(b1-3)Gal(b1-4)[Fuc(a1-3)]GlcNAc(b1-3)Gal(b1-4)[Fuc(a1-3)]GlcNAc
In short: as §1

[4] = target: GlcNAc(b1-2)Gal(b1-3)GalNAc
In short: as §1

[5] = target: GlcNAc(b1-2)[GlcNAc(b1-4)]Man(a1-3)[GlcNAc(b1-4)][GlcNAc(b1-2)[GlcNAc(b1-6)]Man(a1-6)]Man(b1-4)GlcNAc(b1-4)[Fuc(a1-6)]GlcNAc
In short: as §1

[6] = target: GlcNAc(b1-2)[GlcNAc(b1-6)]Man(a1-6)[GlcNAc(b1-2)Man(a1-3)]Man(b1-4)GlcNAc(b1-4)[Fuc(a1-6)]GlcNAc
In short: as §1

[7] = target: GlcNAc(b1-2)[GlcNAc(b1-6)]Man(a1-6)[GlcNAc(b1-4)][GlcNAc(b1-2)Man(a1-3)]Man(b1-4)GlcNAc(b1-4)GlcNAc
In short: as §1

[8] = target: GlcNAc(b1-3)Gal(b1-4)GlcNAc(b1-3)Gal(b1-4)GlcNAc(b1-3)Gal(b1-4)GlcNAc(b1-3)Gal(b1-4)GlcNAc(b1-2)Man(a1-3)[GlcNAc(b1-3)Gal(b1-4)GlcNAc(b1-3)Gal(b1-4)GlcNAc(b1-3)Gal(b1-4)GlcNAc(b1-3)Gal(b1-4)GlcNAc(b1-2)Man(a1-6)]Man(b1-4)GlcNAc(b1-4)[Fuc(a1-6)]GlcNAc
In short: as §1

[9] = target: GlcNAc(b1-3)Gal(b1-4)GlcNAc(b1-3)Gal(b1-4)GlcNAc(b1-3)Gal(b1-4)GlcNAc(b1-3)Gal(b1-4)GlcNAc(b1-2)[GlcNAc(b1-3)Gal(b1-4)GlcNAc(b1-3)Gal(b1-4)GlcNAc(b1-3)Gal(b1-4)GlcNAc(b1-3)Gal(b1-4)GlcNAc(b1-6)]Man(a1-6)[GlcNAc(b1-3)Gal(b1-4)GlcNAc(b1-3)Gal(b1-4)GlcNAc(b1-3)Gal(b1-4)GlcNAc(b1-3)Gal(b1-4)GlcNAc(b1-2)Man(a1-3)]Man(b1-4)GlcNAc(b1-4)[Fuc(a1-6)]GlcNAc
In short: as §1

[10] = target: GlcNAc(b1-3)Gal(b1-4)GlcNAc(b1-6)[Gal(b1-3)]GalNAc
In short: as §1

Man(b1-4)GlcNAc = target: Man(b1-4)GlcNAc
In short: as §1

[11] = target: Neu5Ac(a2-3)Gal(b1-3)GlcNAc(b1-3)Gal(b1-4)GlcNAc
In short: as §1

[12] = target: Neu5Ac(a2-3)Gal(b1-3)[Fuc(a1-4)]GlcNAc(b1-3)Gal(b1-4)[Fuc(a1-3)]GlcNAc
In short: as §1

[13] = target: Neu5Ac(a2-3)Gal(b1-4)GlcNAc(b1-2)Man
In short: as §1

[14] = target: Neu5Ac(a2-3)Gal(b1-4)GlcNAc(b1-2)[Neu5Ac(a2-3)Gal(b1-4)GlcNAc(b1-4)]Man(a1-3)[GlcNAc(b1-4)][Neu5Ac(a2-3)Gal(b1-4)GlcNAc(b1-4)Man(a1-6)]Man(b1-4)GlcNAc(b1-4)GlcNAc
In short: as §1

[15] = target: Neu5Ac(a2-3)Gal(b1-4)GlcNAc(b1-3)Gal
In short: as §1

[16] = target: Neu5Ac(a2-3)Gal(b1-4)GlcNAc(b1-3)Gal(b1-4)GlcNAc(b1-2)Man(a1-3)[Neu5Ac(a2-3)Gal(b1-4)GlcNAc(b1-3)Gal(b1-4)GlcNAc(b1-2)Man(a1-6)]Man(b1-4)GlcNAc(b1-4)GlcNAc
In short: as §1

[17] = target: Neu5Ac(a2-3)Gal(b1-4)GlcNAc(b1-3)[Neu5Ac(a2-3)Gal(b1-4)GlcNAc(b1-6)]GalNAc
In short: as §1

[18] = target: Neu5Ac(a2-3)[GalNAc(b1-4)]Gal(b1-4)GlcNAc
In short: as §1

[19] = target: Neu5Ac(a2-3)[GalNAc(b1-4)]Gal(b1-4)GlcNAc(b1-3)GalNAc
In short: as §1

[20] = target: Neu5Ac(a2-6)Gal(b1-4)GlcNAc(b1-2)Man(a1-6)[Gal(b1-4)GlcNAc(b1-2)Man(a1-3)]Man(b1-4)GlcNAc(b1-4)GlcNAc
In short: as §1

[21] = target: Neu5Ac(a2-8)Neu5Ac(a2-3)[GalNAc(b1-4)]Gal(b1-4)Glc
In short: as §1

[22] = target: Neu5Ac9Ac(a2-6)Gal(b1-4)GlcNAc
In short: as §1

[23] = target: Neu5Gc(a2-3)Gal(b1-3)GlcNAc
In short: as §1

B1: Tp0751, 83732 (protein)
chain: MSYYHHHHHHLESTSLYKKAGFQHGHVPPRRIPPHDTFGALPTAALPSNARDTAAHPSDTADNTSGSSTTTDPRSHGNAPPAPVGGAAQTHTQPPVQTAMRIALWNRATHGEQGALQHLLAGLWIQTEISPNSGDIHPLLFFDREHAEITFSRASVQEIFLVDSAHTHRKTVSFLTRNTAISSIRRRLEVTFESHEVIHVRAVEDVARLKIGSTSMWDGQYTRYHAGPASAPSP
glycan array binding signal (z-score) (Gal3S(b1-4)Glc): 5.83
glycan array binding signal (z-score) [1]: 1.94
glycan array binding signal (z-score) (Gal3S6S(b1-4)GlcNAc6S): 2.54
glycan array binding signal (z-score) (Gal6S(b1-3)GlcNAc6S): 2.18
glycan array binding signal (z-score) (GalNAc(a1-3)Gal): -0.699
glycan array binding signal (z-score) [2]: 1.24
glycan array binding signal (z-score) [3]: 1.63
glycan array binding signal (z-score) [4]: -0.378
glycan array binding signal (z-score) [5]: -0.299
glycan array binding signal (z-score) [6]: 0.781
glycan array binding signal (z-score) [7]: -0.584
glycan array binding signal (z-score) [8]: -0.326
glycan array binding signal (z-score) [9]: -0.088
glycan array binding signal (z-score) [10]: -0.81
glycan array binding signal (z-score) (Man(b1-4)GlcNAc): -0.599
glycan array binding signal (z-score) [11]: 0.058
glycan array binding signal (z-score) [12]: 0.658
glycan array binding signal (z-score) [13]: 6.75
glycan array binding signal (z-score) [14]: -0.386
glycan array binding signal (z-score) [15]: -0.332
glycan array binding signal (z-score) [16]: 0.542
glycan array binding signal (z-score) [17]: -0.246
glycan array binding signal (z-score) [18]: -0.76
glycan array binding signal (z-score) [19]: 0.098
glycan array binding signal (z-score) [20]: -0.478
glycan array binding signal (z-score) [21]: -0.022
glycan array binding signal (z-score) [22]: -0.145
glycan array binding signal (z-score) [23]: 0.052
